Assay [1] in a line: A CellTox Green Cytotoxicity Assay to monitor cytotoxicity in HEK293 cells - 32 hour (AID 1224881). Further: nearly all actives have a fitted effect of over 40% in size. Further: potency means the concentration at half of the fitted maximal effect. To be noted: CellTox Green fluorescence; series mostly up to 76.8 µM. The essentials: (§1)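 Real-time, in one plate: 600 HEK293 cells/well with dead-cell DNA dye, pinned compound after 5 h, 37 C incubation over 40 h; viable cells give no appreciable fluorescence.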
A short description of assay [2]: A CellTox Green Cytotoxicity Assay to monitor cytotoxicity in HepG2 cells - 0 hour (AID 1224882). Further: nearly all actives have a fitted effect of over 35% in size. The following applies: CellTox Green fluorescence; series mostly up to 76.8 µM. The essentials: (§2)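 Cytotoxicity was tracked as dead-cell DNA fluorescence in HepG2 cells treated with test compounds at 37 C; each time-point value comes from one kinetic series spanning 0, 8, 16, 24, 32 and 40 h.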

A short description of assay [3]: A CellTox Green Cytotoxicity Assay to monitor cytotoxicity in HepG2 cells - 32 hour (AID 1224883). Further: nearly all actives have a fitted effect of over 50% in size. The following applies: CellTox Green fluorescence; series mostly up to 76.8 µM. The essentials: as §2
Assay [4] can be described thus: A CellTox Green Cytotoxicity Assay to monitor cytotoxicity in HEK293 cells - 8 hour (AID 1224884). Further: nearly all actives have a fitted effect of over 35% in size. The following applies: CellTox Green fluorescence; series mostly up to 76.8 µM. The essentials: as §1
Assay [5] in a line: qHTS RealTime-Glo MT Cell Viability Assay in HEK293 cells - 24 hour (AID 1224886). Further: top concentration of the series differs between compounds; nearly all actives have a fitted effect of over 50% in size. The following applies: RealTime-Glo luminescence; series mostly up to 76.8 µM. A digest of the protocol:
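Luminescence generated by NanoLuc from substrate produced by living HEK293 cells served as the viability signal. Each value reflects the reading at its stated time point during continuous 40 h compound exposure at 37 C.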
For orientation: Quantitative high-throughput screening tests each substance at several concentrations.

Assay [6] is described as follows: qHTS RealTime-Glo MT Cell Viability Assay in HEK293 cells - 8 hour (AID 1224887). Further: top concentration of the series differs between compounds; nearly all actives have a fitted effect of over 50% in size. To be noted: RealTime-Glo luminescence; series mostly up to 76.8 µM. A digest of the protocol: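 Kinetic, non-lysing viability readout. Seed HEK293 (600/well) with reagent, incubate 5 h at 37 C/5% CO2, pin 23 nL compound in DMSO, incubate at 37 C, read luminescence at 0, 8, 16, 24, 32, 40 h.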

Assay [7] can be described thus: A CellTox Green Cytotoxicity Assay to monitor cytotoxicity in HEK293 cells - 16 hour (AID 1224888). Further: nearly all actives have a fitted effect of over 35% in size. To be noted: CellTox Green fluorescence; series mostly up to 76.8 µM. The essentials:
as §1

Assay [8] in a line: A CellTox Green Cytotoxicity Assay to monitor cytotoxicity in HepG2 cells - 8 hour (AID 1224890). Further: nearly all actives have a fitted effect of over 45% in size. The following applies: CellTox Green fluorescence; series mostly up to 76.8 µM. A digest of the protocol: as §2
Assay [9] is described as follows: qHTS assay to identify small molecule antagonists of the estrogen receptor alpha (ER-alpha) signaling pathway using the BG1 cell line in the presence of 0.1 nM 17-beta-estradiol - cell viability counter screen (AID 1259241). Further: nearly all actives have a fitted effect of over 40% in size. The following applies: VM7Luc4E2 (BG1) viability, CellTiter-Fluor protease, 22 h, 0.1 nM estradiol agonist added; series mostly up to 92.4 µM. The essentials: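 Measures cytotoxicity alongside the ER-alpha antagonist readout: VM7Luc4E2 cells, charcoal-stripped serum, 0.1 nM 17beta-estradiol final, 22 hr compound incubation at 37C, CellTiter-Fluor fluorescence.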

Assay [10] can be described thus: qHTS assay to identify small molecule antagonists of the androgen receptor (AR) signaling pathway using the MDA cell line in the presence of 0.5 nM R1881 - cell viability counter screen (AID 1259242). Further: nearly all actives have a fitted effect of over 45% in size. The following applies: MDA-kb2 viability, CellTiter-Fluor protease fluorescence, 16 h; series mostly up to 92.4 µM. A digest of the protocol:
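Cells seeded at 3,000/well and allowed 5 hr at 37C, 0% CO2 before compound transfer and R1881 (0.5 nM final) addition; 16 hr later, live-cell protease fluorescence indicated cytotoxicity.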

In assay [11] the target is Androgen receptor (Homo sapiens) (UniProt P10275). The experiment in a line: qHTS assay to identify small molecule antagonists of the androgen receptor (AR) signaling pathway using the MDA cell line in the presence of 0.5 nM R1881 (AID 1259243). Further: nearly all actives have a fitted effect of over 50% in size. To be noted: MDA-kb2 MMTV-luciferase, R1881 0.5 nM, 16 h; series mostly up to 92.4 µM. A digest of the protocol:
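Luminescence from an AR/GR-responsive MMTV-luciferase construct in MDA-kb2 breast carcinoma cells, read 30 min after ONE-Glo, following 16 hr co-treatment with compounds and 0.5 nM R1881.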

In assay [12] the target is Estrogen receptor (Homo sapiens) (UniProt P03372). The experiment in a line: qHTS assay to identify small molecule antagonists of the estrogen receptor alpha (ER-alpha) signaling pathway using the BG1 cell line in the presence of 0.1 nM 17-beta-estradiol (AID 1259244). Further: nearly all actives have a fitted effect of over 50% in size. The following applies: VM7Luc4E2 (BG1) ERE-luciferase, antagonist mode, 0.1 nM E2, 22 h; series mostly up to 92.4 µM. A digest of the protocol:
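Luciferase signal from VM7Luc4E2 ERE-reporter cells, co-dosed with test compound and 0.1 nM final 17beta-estradiol for 22 h, read with ONE-Glo.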

A short description of assay [13]: qHTS assay to identify small molecule phospholipidosis (PLD) inducers (AID 1259344; active means well fitted curve in the direction sought with a large enough effect; an effect the other way counts as inactive or inconclusive). The following applies: HepG2 phospholipidosis, LipidTOX Red imaging, 24 h; series mostly up to 38.3 µM. The essentials: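 After 4 h attachment on collagen I, HepG2 cells were dosed with compound alongside LipidTOX Red, kept 24 h at 37 C, fixed, and imaged for lamellar phospholipid pits.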

Assay [14] in a line: qHTS assay to identify small molecule HDAC inhibitors (AID 1259364).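 Further: wild-type HCT-116 cells with endogenous class I/II HDAC activity; top concentration of the series differs between compounds; nearly all actives have a fitted effect of over 45% in size.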 To be noted: HCT-116 HDAC-Glo I/II luminescence, 2 h; series mostly up to 92.4 µM. A digest of the protocol: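 HCT-116 wt cells, 1,500/well, overnight attach. Compounds (DMSO) 2 h, 37 °C. HDAC-Glo I/II, 30 min RT. Luminescence.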
The nature of assay [15]: qHTS assay to identify small molecule HDAC inhibitors - cell viability counter screen (AID 1259365). Further: nearly all actives have a fitted effect of over 50% in size. To be noted: HCT-116 viability, CellTiter-Glo ATP luminescence, 2 h; series mostly up to 92.4 µM. A digest of the protocol: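 Following a 2hr exposure of overnight-plated wild-type HCT-116 cells to DMSO-delivered compounds, CellTiter-Glo was added and luminescence recorded after 30min at room temperature.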

The nature of assay [16]: qHTS assay to identify small molecule agonists of the sonic hedgehog signaling (Shh) pathway - cell viability counter screen (AID 1259366). Further: nearly all actives have a fitted effect of over 50% in size. Further: potency means the concentration at half of the fitted maximal effect. The following applies: NIH/3T3 Gli1-Luc viability, CellTiter-Fluor, 24 h; series mostly up to 92.4 µM. The essentials: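 After a 4hr attachment at 37C, NIH/3T3 cells bearing an integrated Gli1-driven luciferase reporter were dosed with compounds. Treatment lasted 24hr, with the final hour including CellTiter-Fluor for a fluorescence viability measurement.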

Assay [17] is described as follows: qHTS assay to identify small molecule antagonists of the sonic hedgehog signaling (Shh) pathway - cell viability counter screen (AID 1259367). Further: nearly all actives have a fitted effect of over 55% in size. Further: potency means the concentration at half of the fitted maximal effect. The following applies: NIH/3T3 Gli1-Luc viability, CellTiter-Fluor, 24 h; series mostly up to 92.4 µM. A digest of the protocol: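 Conditioned medium drove Shh signaling in 3T3 Gli1-Luc cells exposed to compounds at 37C and 5% CO2. Viability was determined from CellTiter-Fluor fluorescence, with reagent incubated 1 hr after 23 hr of treatment.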

Assay [18] is described as follows: qHTS assay to identify small molecule agonists of the sonic hedgehog signaling (Shh) pathway (AID 1259368; calls by dose curve;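 further: NIH/3T3-derived 3T3Gli1-Luc cells carrying a stable Gli1-driven firefly luciferase reporter; nearly all actives have a fitted effect of over 15% in size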). To be noted: NIH/3T3 Gli1-Luc reporter, luciferase, 24 h, stronger effect = higher value; series mostly up to 92.4 µM. The essentials:
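Following a 24 hr incubation with DMSO-dissolved compounds at 37 C, 5% CO2, Gli1-Luc NIH/3T3-derived cells received luciferase reagent for 30 min at room temperature prior to luminescence measurement.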

A short description of assay [19]: qHTS RealTime-Glo MT Cell Viability Assay in HepG2 cells - 0 hour (AID 1224889). Further: nearly all actives have a fitted effect of over 50% in size. The following applies: RealTime-Glo luminescence; series mostly up to 76.8 µM. The essentials:
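Tox21 10K library screened in qHTS format on HepG2 cells carrying RealTime-Glo reagents. Compounds were added after a 5 h preincubation, and the luminescent signal from continuous culture was measured repeatedly during 40 h treatment.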

The structures appear in SMILES notation. Where “and” joins values, the source holds several entries; their conditions need not be identical. Equal entries are not always repeated. Inconclusive results are not listed. A structure can be active in one record and inactive in another. Calls of active or inactive are those of the source. Unless noted, the call rests on the fitted dose curve; in most records, active means well fitted curve in the direction sought with a large enough effect in the repeat runs; inconclusive means weak or mixed curves; inactive means no such curve, though single readings can be large; an effect the other way counts as inactive or inconclusive.

Potency and outcome data for eleven compounds are collected here from PubChem BioAssay (Tox21).

Androgen receptor (Homo sapiens), sequence (P10275 whole entry, looked up): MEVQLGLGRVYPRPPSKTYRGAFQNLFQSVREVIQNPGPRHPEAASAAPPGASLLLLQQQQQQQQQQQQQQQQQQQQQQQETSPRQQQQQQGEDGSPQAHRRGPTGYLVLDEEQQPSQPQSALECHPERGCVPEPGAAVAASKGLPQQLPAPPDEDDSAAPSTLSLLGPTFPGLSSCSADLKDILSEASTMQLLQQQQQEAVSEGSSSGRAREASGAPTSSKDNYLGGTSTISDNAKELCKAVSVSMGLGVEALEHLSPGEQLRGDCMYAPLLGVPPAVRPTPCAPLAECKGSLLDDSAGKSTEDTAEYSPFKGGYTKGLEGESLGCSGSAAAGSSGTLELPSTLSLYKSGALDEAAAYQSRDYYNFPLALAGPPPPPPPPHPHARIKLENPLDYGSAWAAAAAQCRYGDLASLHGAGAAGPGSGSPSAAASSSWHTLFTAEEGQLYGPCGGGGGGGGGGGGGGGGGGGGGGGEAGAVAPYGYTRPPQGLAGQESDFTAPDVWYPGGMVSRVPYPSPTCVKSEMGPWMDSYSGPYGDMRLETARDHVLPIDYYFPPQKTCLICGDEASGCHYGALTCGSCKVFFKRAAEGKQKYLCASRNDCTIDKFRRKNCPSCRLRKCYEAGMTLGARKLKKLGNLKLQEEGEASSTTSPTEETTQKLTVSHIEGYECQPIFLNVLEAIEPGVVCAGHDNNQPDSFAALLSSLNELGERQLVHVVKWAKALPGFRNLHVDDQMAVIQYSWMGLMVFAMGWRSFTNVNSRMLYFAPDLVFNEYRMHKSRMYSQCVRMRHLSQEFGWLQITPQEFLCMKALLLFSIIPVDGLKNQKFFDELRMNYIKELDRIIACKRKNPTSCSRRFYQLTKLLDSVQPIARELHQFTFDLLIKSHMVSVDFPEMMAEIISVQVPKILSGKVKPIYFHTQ
Estrogen receptor (Homo sapiens), sequence (P03372 whole entry, looked up): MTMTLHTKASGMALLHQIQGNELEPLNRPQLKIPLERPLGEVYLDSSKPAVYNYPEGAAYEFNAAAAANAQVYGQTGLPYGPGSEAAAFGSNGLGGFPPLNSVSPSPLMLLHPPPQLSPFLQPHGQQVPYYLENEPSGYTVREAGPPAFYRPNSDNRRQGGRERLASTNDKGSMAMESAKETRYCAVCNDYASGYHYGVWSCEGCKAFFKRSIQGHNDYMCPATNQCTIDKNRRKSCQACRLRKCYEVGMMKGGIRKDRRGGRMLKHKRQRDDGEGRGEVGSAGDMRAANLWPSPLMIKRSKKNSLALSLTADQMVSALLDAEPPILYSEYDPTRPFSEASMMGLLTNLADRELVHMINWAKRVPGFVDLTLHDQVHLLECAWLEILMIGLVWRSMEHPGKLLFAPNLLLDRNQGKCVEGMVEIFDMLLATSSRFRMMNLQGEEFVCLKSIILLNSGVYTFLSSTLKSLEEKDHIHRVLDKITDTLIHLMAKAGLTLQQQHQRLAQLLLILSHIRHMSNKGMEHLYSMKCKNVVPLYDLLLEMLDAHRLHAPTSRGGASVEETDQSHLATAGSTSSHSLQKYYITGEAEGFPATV

As for `CC(C)(Oc1ccc(C2CC2(Cl)Cl)cc1)C(=O)O` (stereo not given), the Potency result in [1], in [2], in assay [3], in assay [4], in assay [5] and in assay [6] was “inactive” each time. The Potency result in [7], in assay [8], in assay [9], in [10], in assay [11] and in [12] was “inactive” in each case. Also, the Potency entry in [14], in assay [16] and in [17] was “inactive” in each case. For the same compound, the call in assay [13], in assay [15] and in assay [18] was inactive.
Regarding `O=C(O)c1cccnc1`, the Potency result in assay [1], in assay [2], in assay [3], in assay [4], in assay [5] and in assay [6] was “inactive” in each case. For the same compound, the Potency entry in [7], in assay [8], in assay [9], in [14], in assay [16] and in assay [17] was “inactive” each time. In addition, the call in assay [13], in assay [15] and in assay [18] was inactive.
Regarding `CCCCC(CC)COC(=O)/C=C/c1ccc(OC)cc1` (stereo not given), the Potency entry in [1], in [2], in assay [3], in [4], in [5] and in assay [6] was “inactive” throughout. Further, the Potency entry in assay [7], in [8], in assay [9], in assay [11], in [12] and in [14] was “inactive” throughout. Moreover, the Potency result in assay [16] and in [17] was “inactive” each time. Also, the call in [13], in assay [15] and in [18] was inactive.
As for `O=C(c1ccccc1)c1ccccc1`, the Potency entry in assay [1], in assay [2], in assay [3], in assay [4], in [5] and in assay [6] was “inactive” in each case. The Potency result in [7], in assay [8], in assay [9], in assay [11], in assay [14] and in [16] was “inactive” in each case. Also, in [17], the Potency result was “inactive”. For the same compound, the compound was called inactive in assay [13], in [15] and in [18].
`O=C(O)CS`: the Potency result in assay [1], in assay [2], in assay [3], in assay [4], in assay [5] and in assay [6] was “inactive” each time. Also, the Potency entry in assay [7], in assay [8], in [9], in assay [12], in assay [14] and in assay [17] was “inactive” in each case. The outcome in assay [15] and in assay [18] was inactive. In assay [16], the Potency result was “inactive and 30.9 µM (active)”.
`NNC(=O)c1ccncc1`: the Potency result in assay [1], in assay [2], in [3], in assay [4], in assay [5] and in assay [6] was “inactive” throughout. The Potency result in assay [7], in assay [8], in assay [9], in [12], in assay [14] and in assay [16] was “inactive” in each case. For the same compound, the Potency result in [17] was “inactive”. The compound was classed as inactive in assay [13], in assay [15] and in [18].
For the compound `O=C1CN(/N=C/c2ccc([N+](=O)[O-])o2)C(=O)N1`, the Potency entry in [1], in assay [2], in [3], in [4], in assay [5] and in [6] was “inactive” each time. The Potency entry in assay [7], in [19], in assay [8], in [10], in [12] and in assay [14] was “inactive” throughout. For the same compound, the outcome in assay [13], in assay [15] and in [18] was inactive. In addition, the Potency in assay [16] is 48.6 µM (active); in assay [17], 48.4 µM (active) and 38.6 µM (active).
`CC(O)CN(CCN(CC(C)O)CC(C)O)CC(C)O` (stereo not given): the Potency result in assay [1], in assay [2], in assay [3], in assay [4], in assay [5] and in assay [6] was “inactive” in each case. The Potency result in assay [8], in [9], in assay [14], in assay [16] and in assay [17] was “inactive” each time. In addition, the call in assay [13], in assay [15] and in assay [18] was inactive.
As for `O=C(O)CCCCCCCC(=O)O`, the Potency result in [1], in assay [2], in [3], in assay [4], in assay [5] and in assay [6] was “inactive” in each case. The Potency entry in [7], in assay [19], in [8], in [9], in assay [10] and in assay [14] was “inactive” in each case. Moreover, the Potency result in [16] and in [17] was “inactive” in each case. Also, the compound was classed as inactive in [13], in assay [15] and in [18].
For `O=C(O)C(=O)O`, the Potency result in assay [1], in assay [2], in assay [3], in [4], in assay [5] and in assay [6] was “inactive” throughout. Also, the Potency entry in assay [7], in assay [8], in assay [9], in assay [14], in [16] and in assay [17] was “inactive” each time. For the same compound, the compound was classed as inactive in assay [15] and in assay [18].
Regarding `CC1(C)[C@@H]2CC[C@@]1(C)C(=O)C2`, in [1], the Potency result was “inactive and 8.49 µM (active)”. Moreover, the Potency result in assay [2], in [3], in [4], in assay [5], in [6] and in [7] was “inactive” in each case. Moreover, the Potency result in assay [8], in assay [9], in assay [12], in [14], in assay [16] and in assay [17] was “inactive” throughout. Moreover, the result in [13], in assay [15] and in assay [18] was inactive.
